# Reference: the supplement of paper PMC10849652
# The full data set covers some 7,900 targets. This sample favours those with a hit. About 0.6% of all pairs of compound and target were hits.
# Tests used:
# Assay in all cases: log2 fold change, soluble protein after heating vs DMSO (PISA); higher = thermal stabilisation; K562 cells, 10 uM, 30 min; active = over 0.2 and 3.5 SD of the protein, either way, in both replicates (recomputed)
# [1] = compound: C1=CC2=NC=CN=C2C=C1/C=C/3\C(=O)NC(=O)S3
# Summary of the method: (§1)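 Soluble protein was quantified by TMTpro 16plex LC-MS/MS after channel sums were equalised. It was obtained as the supernatant after 21,000xg for 90 min from pooled aliquots of K562 cells (2×10^6 cells/mL, 10 μM compound, 30 min) heated for 3 min across 48°C-58°C and extracted in PBS with 0.5% NP-40 at 4°C. Thermal stability values are relative to control samples and come from duplicates. They are given as log2 fold changes.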
# [2] = compound: C1=CC=C(C=C1)C2=NC(=C(N2)C3=CC=NC=C3)C4=CC(=C(C=C4)Cl)O
# Summary of the method: as §1
# [3] = compound: C#Cc1cccc(Nc2ncnc3cc(OCCOC)c(OCCOC)cc23)c1 [erlotinib]
# Summary of the method: as §1
# [4] = compound: C1=CC(=CC=C1C2=NC3=C(N2)C=C(C=C3)C(=O)N)OC4=CC=C(C=C4)Cl
# Summary of the method: as §1
# [5] = compound: C1=CC(=C(C=C1Cl)C2=NC3=NC=CN=C3C(=N2)NC4=CC=NC=C4)F
# Summary of the method: as §1
# [6] = compound: C1CCN(C1)C(=O)NC2=CC=CC(=C2)NC3=NC=C(C(=N3)NCCC4=CN=CN4)Br
# Summary of the method: as §1
# [7] = compound: C1CN(CCC1(CC2=CC=C(C=C2)Cl)N)C3=NC=NC4=C3C=CN4
# Summary of the method: as §1
# [8] = compound: C/C(=N\NC(=O)C1=CC(=CC=C1)S(=O)(=O)N2CCOCC2)/C3=C(C=CC(=C3)Cl)O
# Summary of the method: as §1
# [9] = compound: C1=CC2=C(C=CC(=C2)/C=C\3/C(=O)NC(=NCC4=CC=CS4)S3)N=C1
# Summary of the method: as §1
# [10] = compound: C1=CC=C2C(=C1)C3=NNC4=CC=CC(=C43)C2=O
# Summary of the method: as §1
# Chain of UniProt Q9NYI0 (Q9NYI0 whole entry, looked up): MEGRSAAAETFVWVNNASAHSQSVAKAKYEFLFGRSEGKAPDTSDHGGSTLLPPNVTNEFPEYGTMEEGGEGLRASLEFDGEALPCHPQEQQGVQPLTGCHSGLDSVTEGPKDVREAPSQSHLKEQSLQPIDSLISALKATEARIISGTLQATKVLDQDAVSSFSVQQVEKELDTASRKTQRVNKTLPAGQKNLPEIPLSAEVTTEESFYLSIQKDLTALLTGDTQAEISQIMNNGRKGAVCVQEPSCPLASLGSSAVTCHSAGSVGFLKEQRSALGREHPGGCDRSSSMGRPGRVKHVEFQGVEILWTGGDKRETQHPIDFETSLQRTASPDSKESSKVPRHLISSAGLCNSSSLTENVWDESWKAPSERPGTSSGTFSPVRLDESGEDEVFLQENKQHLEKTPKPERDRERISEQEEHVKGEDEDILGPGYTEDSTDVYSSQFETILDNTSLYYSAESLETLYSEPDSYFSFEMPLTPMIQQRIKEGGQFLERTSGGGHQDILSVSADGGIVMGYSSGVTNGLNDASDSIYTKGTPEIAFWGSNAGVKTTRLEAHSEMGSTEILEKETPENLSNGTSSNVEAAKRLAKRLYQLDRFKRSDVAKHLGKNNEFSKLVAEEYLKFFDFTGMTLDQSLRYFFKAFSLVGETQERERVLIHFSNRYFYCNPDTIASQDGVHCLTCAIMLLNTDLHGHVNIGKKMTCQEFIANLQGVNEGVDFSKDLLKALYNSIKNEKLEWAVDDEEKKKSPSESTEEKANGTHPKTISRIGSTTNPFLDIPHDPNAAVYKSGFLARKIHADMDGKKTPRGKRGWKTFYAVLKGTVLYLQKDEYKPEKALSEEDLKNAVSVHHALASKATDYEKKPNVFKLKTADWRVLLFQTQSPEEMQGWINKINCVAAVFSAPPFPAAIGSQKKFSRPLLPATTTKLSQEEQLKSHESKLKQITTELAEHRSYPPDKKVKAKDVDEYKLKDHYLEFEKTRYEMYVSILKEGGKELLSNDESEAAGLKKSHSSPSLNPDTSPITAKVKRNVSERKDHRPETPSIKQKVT
# Chain of UniProt Q5JVF3 (Q5JVF3 whole entry, looked up): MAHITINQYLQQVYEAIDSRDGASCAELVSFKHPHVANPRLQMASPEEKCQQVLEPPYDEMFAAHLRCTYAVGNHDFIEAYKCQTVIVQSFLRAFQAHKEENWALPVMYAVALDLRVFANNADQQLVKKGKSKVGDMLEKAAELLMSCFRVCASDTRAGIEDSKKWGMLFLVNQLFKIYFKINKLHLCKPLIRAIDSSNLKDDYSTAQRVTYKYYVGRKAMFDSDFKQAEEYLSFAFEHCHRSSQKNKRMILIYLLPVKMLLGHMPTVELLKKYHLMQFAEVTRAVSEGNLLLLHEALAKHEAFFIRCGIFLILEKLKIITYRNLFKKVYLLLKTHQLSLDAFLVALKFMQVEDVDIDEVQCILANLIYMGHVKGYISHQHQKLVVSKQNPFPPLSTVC
# Chain of UniProt P60484 (P60484 whole entry, looked up): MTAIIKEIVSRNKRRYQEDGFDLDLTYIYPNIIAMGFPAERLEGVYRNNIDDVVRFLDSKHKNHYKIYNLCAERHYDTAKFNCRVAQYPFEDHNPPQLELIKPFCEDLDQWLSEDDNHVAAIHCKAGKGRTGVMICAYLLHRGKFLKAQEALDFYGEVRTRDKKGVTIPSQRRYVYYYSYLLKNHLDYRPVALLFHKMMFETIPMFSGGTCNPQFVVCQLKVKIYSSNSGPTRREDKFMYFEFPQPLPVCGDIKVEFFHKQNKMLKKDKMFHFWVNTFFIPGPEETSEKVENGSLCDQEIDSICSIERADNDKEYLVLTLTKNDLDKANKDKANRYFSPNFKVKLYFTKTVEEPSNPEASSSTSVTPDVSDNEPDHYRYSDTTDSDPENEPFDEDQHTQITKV
# Chain of UniProt P07205 (P07205 whole entry, looked up): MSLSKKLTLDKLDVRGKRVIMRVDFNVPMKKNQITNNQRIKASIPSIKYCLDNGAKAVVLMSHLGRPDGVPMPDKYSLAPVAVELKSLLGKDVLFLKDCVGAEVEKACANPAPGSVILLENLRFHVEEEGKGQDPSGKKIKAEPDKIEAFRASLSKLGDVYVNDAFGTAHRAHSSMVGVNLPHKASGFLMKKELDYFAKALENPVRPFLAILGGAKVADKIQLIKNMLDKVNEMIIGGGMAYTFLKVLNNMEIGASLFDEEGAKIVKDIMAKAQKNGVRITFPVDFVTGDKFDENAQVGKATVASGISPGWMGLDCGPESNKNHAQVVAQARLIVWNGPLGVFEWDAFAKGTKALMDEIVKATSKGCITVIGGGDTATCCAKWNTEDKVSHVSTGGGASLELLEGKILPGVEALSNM
# Chain of UniProt Q14671 (Q14671 whole entry, looked up): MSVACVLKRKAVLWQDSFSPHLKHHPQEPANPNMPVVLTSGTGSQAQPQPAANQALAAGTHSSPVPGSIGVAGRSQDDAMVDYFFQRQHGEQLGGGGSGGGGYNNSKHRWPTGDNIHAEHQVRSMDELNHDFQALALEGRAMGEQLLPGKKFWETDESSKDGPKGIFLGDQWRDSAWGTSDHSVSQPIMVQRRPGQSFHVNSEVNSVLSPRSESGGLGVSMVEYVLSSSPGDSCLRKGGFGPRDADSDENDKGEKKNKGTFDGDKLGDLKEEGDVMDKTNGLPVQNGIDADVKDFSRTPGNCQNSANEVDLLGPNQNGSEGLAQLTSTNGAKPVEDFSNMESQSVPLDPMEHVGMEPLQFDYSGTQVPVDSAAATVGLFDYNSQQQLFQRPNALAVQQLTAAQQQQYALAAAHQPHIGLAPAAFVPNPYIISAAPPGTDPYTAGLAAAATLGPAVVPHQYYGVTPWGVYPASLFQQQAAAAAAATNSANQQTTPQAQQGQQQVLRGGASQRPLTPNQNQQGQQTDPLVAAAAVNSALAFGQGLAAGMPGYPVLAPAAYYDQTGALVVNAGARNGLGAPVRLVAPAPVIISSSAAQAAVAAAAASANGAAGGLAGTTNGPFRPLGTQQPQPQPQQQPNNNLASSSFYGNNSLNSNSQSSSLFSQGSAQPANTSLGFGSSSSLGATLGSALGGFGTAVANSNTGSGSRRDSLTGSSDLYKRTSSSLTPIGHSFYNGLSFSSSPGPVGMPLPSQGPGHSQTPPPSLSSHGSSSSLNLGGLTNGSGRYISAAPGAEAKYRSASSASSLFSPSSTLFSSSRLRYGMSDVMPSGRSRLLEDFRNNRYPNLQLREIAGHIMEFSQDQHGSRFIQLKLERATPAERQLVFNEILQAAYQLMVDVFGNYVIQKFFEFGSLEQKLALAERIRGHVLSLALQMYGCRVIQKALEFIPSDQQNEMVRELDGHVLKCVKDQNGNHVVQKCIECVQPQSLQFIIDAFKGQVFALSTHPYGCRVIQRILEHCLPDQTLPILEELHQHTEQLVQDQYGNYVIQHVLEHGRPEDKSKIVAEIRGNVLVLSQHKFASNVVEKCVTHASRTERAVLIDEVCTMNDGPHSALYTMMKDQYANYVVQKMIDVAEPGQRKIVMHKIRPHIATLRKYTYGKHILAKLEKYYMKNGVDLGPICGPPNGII
# Chain of UniProt P51817 (P51817 whole entry, looked up): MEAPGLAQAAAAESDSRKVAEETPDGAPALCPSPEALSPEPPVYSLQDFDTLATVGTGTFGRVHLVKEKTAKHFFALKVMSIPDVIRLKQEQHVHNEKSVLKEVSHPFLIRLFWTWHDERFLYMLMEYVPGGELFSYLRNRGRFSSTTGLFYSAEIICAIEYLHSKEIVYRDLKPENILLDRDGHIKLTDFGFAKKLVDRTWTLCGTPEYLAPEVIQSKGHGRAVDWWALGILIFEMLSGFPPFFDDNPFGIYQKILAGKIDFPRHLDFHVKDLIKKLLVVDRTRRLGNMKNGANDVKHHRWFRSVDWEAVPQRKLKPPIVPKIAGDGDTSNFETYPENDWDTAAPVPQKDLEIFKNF
# Chain of UniProt Q9BZL4 (Q9BZL4 whole entry, looked up): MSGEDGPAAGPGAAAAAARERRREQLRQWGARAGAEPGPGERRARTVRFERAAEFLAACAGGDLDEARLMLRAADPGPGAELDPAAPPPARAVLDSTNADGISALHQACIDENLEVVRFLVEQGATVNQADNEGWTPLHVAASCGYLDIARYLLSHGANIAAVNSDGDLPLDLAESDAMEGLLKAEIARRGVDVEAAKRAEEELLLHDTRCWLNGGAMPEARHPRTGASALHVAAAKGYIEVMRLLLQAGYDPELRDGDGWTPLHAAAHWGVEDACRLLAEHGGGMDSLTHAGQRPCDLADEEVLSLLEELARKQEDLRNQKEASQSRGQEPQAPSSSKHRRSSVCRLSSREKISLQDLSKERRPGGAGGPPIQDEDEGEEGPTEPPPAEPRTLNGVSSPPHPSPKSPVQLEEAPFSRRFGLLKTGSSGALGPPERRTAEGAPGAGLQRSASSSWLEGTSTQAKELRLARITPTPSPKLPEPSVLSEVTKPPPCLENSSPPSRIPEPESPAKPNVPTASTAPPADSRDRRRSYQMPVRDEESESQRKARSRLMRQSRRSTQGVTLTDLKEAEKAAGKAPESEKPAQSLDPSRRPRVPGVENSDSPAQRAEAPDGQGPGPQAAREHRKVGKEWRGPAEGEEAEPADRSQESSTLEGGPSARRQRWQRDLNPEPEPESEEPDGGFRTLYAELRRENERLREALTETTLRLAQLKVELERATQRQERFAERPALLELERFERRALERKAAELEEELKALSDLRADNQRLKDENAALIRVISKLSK
# Chain of UniProt Q9NUJ7 (Q9NUJ7 whole entry, looked up): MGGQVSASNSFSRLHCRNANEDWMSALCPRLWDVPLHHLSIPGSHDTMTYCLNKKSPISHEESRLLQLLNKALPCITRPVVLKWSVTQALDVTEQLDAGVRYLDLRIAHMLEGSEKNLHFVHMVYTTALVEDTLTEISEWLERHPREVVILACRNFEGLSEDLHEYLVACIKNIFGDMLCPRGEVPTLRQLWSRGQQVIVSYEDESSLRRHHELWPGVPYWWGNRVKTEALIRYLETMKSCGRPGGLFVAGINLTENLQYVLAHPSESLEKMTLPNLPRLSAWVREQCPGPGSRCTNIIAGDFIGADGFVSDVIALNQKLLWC
target,measurement,setting,value
PSMA3 (UniProt G3V4X5),log2 fold change,[1],0.051 (inactive)
same,log2 fold change,[2],0.348 (inactive)
PRKX (UniProt P51817),log2 fold change,[3],0.169 (inactive)
same,log2 fold change,[4],0.035 (inactive)
same,log2 fold change,[1],0 (inactive)
PPP1R12C (UniProt Q9BZL4),log2 fold change,[3],-0.13 (inactive)
same,log2 fold change,[5],-0.011 (inactive)
same,log2 fold change,[4],-0.059 (inactive)
same,log2 fold change,[1],0.064 (inactive)
same,log2 fold change,[2],0.037 (inactive)
same,log2 fold change,[6],-0.05 (inactive)
same,log2 fold change,[7],-0.238 (inactive)
PSMC1 (UniProt G3V4X1),log2 fold change,[3],0.149 (inactive)
same,log2 fold change,[4],-0.001 (inactive)
PAN2 (UniProt Q504Q3),log2 fold change,[1],0.044 (inactive)
PCBP2 (UniProt F8VZX2),log2 fold change,[3],-0.014 (inactive)
same,log2 fold change,[4],-0.077 (inactive)
same,log2 fold change,[1],-0.019 (inactive)
same,log2 fold change,[2],-0.008 (inactive)
PTEN isoform 2 (UniProt P60484),log2 fold change,[3],0.264 (inactive)
same,log2 fold change,[4],0.061 (inactive)
same,log2 fold change,[2],0.178 (inactive)
POLB (UniProt P06746),log2 fold change,[3],-0.236 (inactive)
same,log2 fold change,[5],-0.186 (inactive)
same,log2 fold change,[4],0.094 (inactive)
same,log2 fold change,[2],0 (inactive)
same,log2 fold change,[6],-0.118 (inactive)
same,log2 fold change,[7],0.002 (inactive)
PI4K2B (UniProt Q8TCG2),log2 fold change,[3],-0.003 (inactive)
same,log2 fold change,[8],-0.008 (inactive)
same,log2 fold change,[4],0.065 (inactive)
same,log2 fold change,[9],0.004 (inactive)
same,log2 fold change,[1],0.016 (inactive)
same,log2 fold change,[2],-0.019 (inactive)
same,log2 fold change,[10],-0.007 (inactive)
same,log2 fold change,[6],0.048 (inactive)
same,log2 fold change,[7],-0.173 (inactive)
PUM1 (UniProt Q14671),log2 fold change,[3],0.308 (inactive)
same,log2 fold change,[8],0.035 (inactive)
same,log2 fold change,[4],0.15 (inactive)
same,log2 fold change,[9],-0.034 (inactive)
same,log2 fold change,[10],0.051 (inactive)
same,log2 fold change,[6],-0.045 (inactive)
same,log2 fold change,[7],-0.024 (inactive)
PSD3 (UniProt Q9NYI0),log2 fold change,[8],-0.022 (inactive)
same,log2 fold change,[9],0.1 (inactive)
same,log2 fold change,[2],-0.001 (inactive)
same,log2 fold change,[10],0.018 (inactive)
PRR14L (UniProt Q5THK1),log2 fold change,[8],-0.168 (inactive)
same,log2 fold change,[9],0.16 (inactive)
same,log2 fold change,[10],-0.091 (inactive)
same,log2 fold change,[6],0.166 (inactive)
same,log2 fold change,[7],-0.023 (inactive)
PCID2 (UniProt Q5JVF3),log2 fold change,[3],0.086 (inactive)
same,log2 fold change,[5],-0.088 (inactive)
same,log2 fold change,[4],-0.021 (inactive)
same,log2 fold change,[1],0.028 (inactive)
same,log2 fold change,[2],-0.005 (inactive)
same,log2 fold change,[6],-0.086 (inactive)
same,log2 fold change,[7],-0.161 (inactive)
PLCXD1 (UniProt Q9NUJ7),log2 fold change,[1],0.025 (inactive)
same,log2 fold change,[2],-0.012 (inactive)
PSMA3 (UniProt H0YJ03),log2 fold change,[8],-0.698 (active)
same,log2 fold change,[9],0.095 (inactive)
same,log2 fold change,[2],-0.065 (inactive)
same,log2 fold change,[10],-0.006 (inactive)
same,log2 fold change,[6],-0.027 (inactive)
same,log2 fold change,[7],0.2 (inactive)
PGK2 (UniProt P07205),log2 fold change,[8],-0.055 (inactive)
same,log2 fold change,[5],-0.082 (inactive)
same,log2 fold change,[9],0.152 (inactive)
same,log2 fold change,[1],-0.018 (inactive)
same,log2 fold change,[2],-0.057 (inactive)
same,log2 fold change,[10],-0.012 (inactive)
same,log2 fold change,[6],0.034 (inactive)
same,log2 fold change,[7],0.029 (inactive)
